Test systems include DU-145 prostate; K-562 leukemia; MALME-3M melanoma; MDA-MB-231 breast; RXF 393 renal; SF-268 CNS; SF-295 CNS; SF-539 CNS; UACC-257 melanoma; M14 melanoma; HCT-15 colon; HT29 colon; SNB-75 CNS; SNB-19 CNS; U251 CNS; PC-3 prostate; SK-MEL-5 melanoma; UACC-62 melanoma; LOX IMVI melanoma; SK-MEL-28 melanoma.
Assay in all cases: NCI-60 one-dose screen, 48 h (100 = growth as untreated, 0 = no growth, -100 = all killed)
Conditions in all cases: 10 µM unless noted

Compounds without any hit were thinned out: in the full panel of roughly 83,000, 20% have a hit.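 Single-dose data. Exposure time 48 hours. Values below 10 considered active.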 Unmarked numbers belong to inactive results. Activity calls are given as the source filed them.

Take `COc1cc(NC(=O)c2cncnc2Nc2ccc3c(ccn3Cc3ccccn3)c2)cc(OC)c1`: the growth in the experiment with DU-145 prostate is 65.4%; in the experiment with K-562 leukemia it was 17.1%; with MALME-3M melanoma, 44.7%; in the experiment with MDA-MB-231 breast, 50.6%; in the experiment on RXF 393 renal, 42%; in the experiment with SF-268 CNS, 63.1%. For the same compound, the growth in the experiment with SF-295 CNS was 35%; in the experiment on SF-539 CNS, 48.2%; with UACC-257 melanoma, 68%; in the experiment on M14 melanoma it was 36.5%; with HCT-15 colon, 30.7%; in the experiment with HT29 colon, 11.7%. Further, the growth is -3.17% (active) in the experiment on SNB-75 CNS; 58.3% in the experiment on SNB-19 CNS; 45.9% in the experiment with U251 CNS; 38.2% in the experiment on PC-3 prostate; 35.4% in the experiment on SK-MEL-5 melanoma; 58.1% with UACC-62 melanoma. The growth in the experiment on LOX IMVI melanoma is 39.9%; in the experiment on SK-MEL-28 melanoma, 63.8%.
Turning to `Cc1ccc(C(=O)Nc2cccc(C#Cc3cccc4[nH]nc(N)c34)c2)cc1C(F)(F)F`, the growth in the experiment with DU-145 prostate is 78.4%; in the experiment with K-562 leukemia it was 6.95% (active); in the experiment on MALME-3M melanoma, 6.04% (active); with MDA-MB-231 breast, 55.4%; in the experiment on RXF 393 renal it was 41.2%; with SF-268 CNS it was 60.8%. The growth with SF-295 CNS was 78.1%; with SF-539 CNS it was 8.47% (active); with UACC-257 melanoma it was 68%; with M14 melanoma, 21.6%; with HCT-15 colon, 48.9%; with HT29 colon, 27.3%. Also, the growth in the experiment on SNB-75 CNS is 88.4%; with SNB-19 CNS, 113%; in the experiment with U251 CNS, 81.5%; with PC-3 prostate, 69.8%; with SK-MEL-5 melanoma, 73.3%; in the experiment with UACC-62 melanoma, 41.1%. The results for the growth in the experiment with LOX IMVI melanoma and in the experiment with SK-MEL-28 melanoma were 25.4% and 41.7%, respectively.
In the case of `CC(=O)c1ccc(Nc2nccc(-c3ccc4ccccc4c3)n2)cc1`, the growth is 105% with DU-145 prostate; 59.6% in the experiment with K-562 leukemia; 101% in the experiment on MALME-3M melanoma; 102% in the experiment on MDA-MB-231 breast; 85.1% in the experiment with RXF 393 renal; 93.6% in the experiment with SF-268 CNS. Further, the growth in the experiment on SF-295 CNS is 100%; in the experiment on SF-539 CNS, 100%; with UACC-257 melanoma, 104%; in the experiment with M14 melanoma, 97.6%; with HCT-15 colon, 85.7%; in the experiment with HT29 colon it was 91.4%. Also, the growth was 91.8% with SNB-75 CNS; 94.9% with SNB-19 CNS; 95.5% in the experiment with U251 CNS; 91.5% with PC-3 prostate; 97.6% in the experiment on SK-MEL-5 melanoma; 88% with UACC-62 melanoma. Also, the growth with LOX IMVI melanoma was 99%; with SK-MEL-28 melanoma, 107%.
On to `NC(N)=NS(=O)(=O)c1ccc(NC2=C(I)C(=O)c3ncccc3C2=O)cc1`, for which the growth in the experiment with DU-145 prostate was 105%; with K-562 leukemia it was 94.2%; with MALME-3M melanoma it was 103%; in the experiment with MDA-MB-231 breast, 92.7%; in the experiment on RXF 393 renal, 108%; in the experiment with SF-268 CNS, 90.5%. In addition, the growth was 103% in the experiment on SF-295 CNS; 97.4% in the experiment on SF-539 CNS; 97.1% with UACC-257 melanoma; 111% with M14 melanoma; 103% with HCT-15 colon; 106% with HT29 colon. Also, the growth was 67.9% in the experiment with SNB-75 CNS; 98.7% in the experiment with SNB-19 CNS; 110% in the experiment on U251 CNS; 92.1% in the experiment on PC-3 prostate; 97.9% in the experiment on SK-MEL-5 melanoma; 94.2% in the experiment on UACC-62 melanoma. The growth was 95% in the experiment with LOX IMVI melanoma and 135% in the experiment with SK-MEL-28 melanoma.
For the compound `Cc1cccc[n+]1C1c2ccccc2-c2ccccc21`, the growth in the experiment with DU-145 prostate was 110%; in the experiment with K-562 leukemia, 86.6%; in the experiment with MALME-3M melanoma, 99.3%; in the experiment with MDA-MB-231 breast, 98.5%; in the experiment with RXF 393 renal, 102%; with SF-268 CNS, 94.4%. Moreover, the growth was 99.1% in the experiment on SF-295 CNS; 92.7% in the experiment with SF-539 CNS; 90.3% in the experiment on UACC-257 melanoma; 93.7% in the experiment with M14 melanoma; 109% in the experiment with HCT-15 colon; 79.2% in the experiment on HT29 colon. Further, the growth with SNB-75 CNS is 94.1%; in the experiment with SNB-19 CNS it was 89.7%; in the experiment on U251 CNS, 83.1%; in the experiment with PC-3 prostate it was 67.6%; with SK-MEL-5 melanoma it was 94.5%; with UACC-62 melanoma it was 92.3%. The figures for the growth with LOX IMVI melanoma and in the experiment with SK-MEL-28 melanoma were 97.8% and 102%, respectively.
With `COc1cc(OC)c(/C=C/C(=O)c2c(O)cc(OC)c(C3CCN(C)CC3)c2OC)c(OC)c1`, the growth in the experiment on DU-145 prostate was -36.2% (active); with K-562 leukemia it was 9.67% (active); with MALME-3M melanoma, -92.2% (active); with MDA-MB-231 breast, -68.1% (active); in the experiment on RXF 393 renal, -75.1% (active); with SF-268 CNS, -70.9% (active). Further, the growth with SF-295 CNS is -79.9% (active); in the experiment with SF-539 CNS, -91.4% (active); with UACC-257 melanoma, -81.7% (active); in the experiment with M14 melanoma it was -92.7% (active); in the experiment on HCT-15 colon it was -58.1% (active); in the experiment with HT29 colon it was -73.4% (active). The growth is -8.19% (active) in the experiment with SNB-75 CNS; -55.9% (active) in the experiment on SNB-19 CNS; -85.6% (active) with U251 CNS; -16.1% (active) in the experiment on PC-3 prostate; -99% (active) with SK-MEL-5 melanoma; -83.9% (active) with UACC-62 melanoma. For the same compound, the growth in the experiment on LOX IMVI melanoma was -93.3% (active); in the experiment with SK-MEL-28 melanoma, -100% (active).
Turning to `O=C(NNC(=O)c1ccc(NC(=O)c2ccccn2)cc1)Nc1ccc2ccccc2c1`, the growth in the experiment on DU-145 prostate was 110%; in the experiment with K-562 leukemia it was 106%; in the experiment on MALME-3M melanoma, 123%; in the experiment with MDA-MB-231 breast it was 115%; with RXF 393 renal it was 116%; in the experiment on SF-268 CNS it was 101%. Further, the growth was 103% with SF-295 CNS; 69% in the experiment with SF-539 CNS; 120% in the experiment on UACC-257 melanoma; 115% with M14 melanoma; 105% in the experiment with HCT-15 colon; 109% in the experiment on HT29 colon. The growth with SNB-75 CNS was 109%; in the experiment on SNB-19 CNS, 91.8%; in the experiment with U251 CNS, 101%; with PC-3 prostate, 107%; in the experiment with SK-MEL-5 melanoma it was 102%; with UACC-62 melanoma it was 108%. The values for the growth in the experiment on LOX IMVI melanoma and with SK-MEL-28 melanoma were 115% and 110%, respectively.
With `Cc1ccc(C(=O)c2ccc(CC(=O)N=Nc3c(O)[nH]c4ccc(Br)cc34)n2C)cc1`, the growth was 97.8% in the experiment with DU-145 prostate; 83.5% in the experiment with K-562 leukemia; 111% in the experiment with MALME-3M melanoma; 88.4% in the experiment on MDA-MB-231 breast; 87% in the experiment on RXF 393 renal; 87.7% with SF-268 CNS. For the same compound, the growth with SF-295 CNS is 99.1%; with SF-539 CNS, 92.4%; in the experiment with UACC-257 melanoma, 105%; in the experiment on M14 melanoma, 91.3%; with HCT-15 colon, 96.7%; in the experiment with HT29 colon it was 105%. Further, the growth with SNB-75 CNS was 84%; with SNB-19 CNS, 89%; with U251 CNS, 92.6%; in the experiment with PC-3 prostate, 89.3%; in the experiment with SK-MEL-5 melanoma it was 95.9%; with UACC-62 melanoma it was 94.6%. The growth is 88.9% with LOX IMVI melanoma and 102% with SK-MEL-28 melanoma.
